ChEMBL document CHEMBL3433997, “St. Jude Leishmania screening dataset” (2016)

Columns and labels:
Type in all cases: functional
[1] = biological target: Solute carrier family 2, facilitated glucose transporter member 1 (Homo sapiens) (UniProt P11166); test: ST_JUDE_LEISH: Cytotoxicity at 2uM final concentration against transgenic Leishmania Mexicana promastigotes LmGLUT1 that are glucose transport deficient and complemented with the human glucose transporter GLUT1. Activity is measured by DNA content using SYBR green in vitro
Chain of Solute carrier family 2, facilitated glucose transporter member 1 (Homo sapiens) (P11166 whole entry): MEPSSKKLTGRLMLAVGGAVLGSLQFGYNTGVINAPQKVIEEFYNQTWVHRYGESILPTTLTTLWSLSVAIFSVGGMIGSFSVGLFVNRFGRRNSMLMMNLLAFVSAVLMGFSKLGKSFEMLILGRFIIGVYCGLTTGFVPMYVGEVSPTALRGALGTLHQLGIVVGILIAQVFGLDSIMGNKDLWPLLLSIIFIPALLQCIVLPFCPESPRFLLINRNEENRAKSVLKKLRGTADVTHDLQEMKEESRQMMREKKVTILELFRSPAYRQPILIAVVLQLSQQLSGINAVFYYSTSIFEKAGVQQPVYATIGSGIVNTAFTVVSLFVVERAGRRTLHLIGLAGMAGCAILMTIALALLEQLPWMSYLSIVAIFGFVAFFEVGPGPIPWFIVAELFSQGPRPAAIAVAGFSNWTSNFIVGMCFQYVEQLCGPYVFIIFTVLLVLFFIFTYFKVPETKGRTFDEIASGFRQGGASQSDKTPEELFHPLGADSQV

[2] = biological target: Hexose transporter 1 (Plasmodium falciparum) (UniProt O97467); test: ST_JUDE_LEISH: Cytotoxicity at 2uM final concentration against transgenic Leishmania Mexicana promastigotes LmPfHT that are glucose transport deficient and complemented with the Plasmodium falciparum hexose transporter. Activity is measured by DNA content using SYBR green in vitro
[3] = biological target: Glucose transporter (Leishmania mexicana) (UniProt O61059); test: ST_JUDE_LEISH: Cytotoxicity at 2uM final concentration against transgenic Leishmania Mexicana promastigotes LmGT2 that are glucose transport deficient and complemented with the L. Mexicana glucose transporter 2. Activity is measured by DNA content using SYBR green in vitro

**Q.** Which results are given for O=C(Nc1ccc2c(c1)CCN2C1CCN(Cc2ccc(F)cc2Cl)C1)c1ccco1 (centres undefined)?
**A.** inhibition [1]: 1.66%; inhibition [2]: 0.61%; inhibition [3]: 2.25%

**Q.** For CC(=O)C1=NN(c2ccc(C)cc2)C(c2cccs2)N1c1ccccc1 (centres undefined), which inhibition [1] is on record?
**A.** 2.5%

**Q.** What about the inhibition [2] of the same molecule?
**A.** 2.74%

**Q.** What about the inhibition [3] of the same molecule?
**A.** 2.11%

**Q.** CCNCc1ccc(-c2cccc(-c3nc4ccccc4[nH]3)c2)cc1 was tested. Which inhibition [1] did it give?
**A.** 1.09%

**Q.** And the inhibition [2]?
**A.** 1.16%

**Q.** And the inhibition [3]?
**A.** 3.49%

**Q.** With CO/C(=C\C=C\c1cc2cc(Cl)c(Cl)cc2[nH]1)C(=O)Nc1ccc(NCCN(C)C)nc1 as the molecule, how does the inhibition [1] read?
**A.** 6.97%

**Q.** What about the inhibition [2] of the same molecule?
**A.** 6.98%

**Q.** What about the inhibition [3] of the same molecule?
**A.** 2.42%

**Q.** For CCCc1ccc(S(=O)(=O)Nc2ccc3c(c2)CCC3)cc1, which inhibition [1] is on record?
**A.** 1.93%

**Q.** What about the inhibition [2] of the same molecule?
**A.** 4.05%

**Q.** What about the inhibition [3] of the same molecule?
**A.** 3.52%

**Q.** Which inhibition [1] does the source give for O=C1Nc2cccc3c2C1(CCCCN1CCC(c2c[nH]c4cc(C(F)(F)F)ccc24)CC1)CCC3 (centres undefined) here?
**A.** 3.89%

**Q.** And the inhibition [2]?
**A.** 1.75%

**Q.** And the inhibition [3]?
**A.** 0.54%

**Q.** Which inhibition [1] does the source give for COc1cc(C)nc2ccc(NC(=O)c3cc([N+](=O)[O-])cc([N+](=O)[O-])c3)cc12 here?
**A.** 2.43%

**Q.** And the inhibition [2]?
**A.** 0.24%

**Q.** What about the inhibition [3] of the same molecule?
**A.** 3.33%

**Q.** Which inhibition [1] does the source give for Cc1nc(-c2ccc(-c3ccc(C(=O)Nc4ccc(Cl)c(N5CCN(C)CC5)c4)cc3)c(C)c2)no1 here?
**A.** 8.11%

**Q.** And the inhibition [2]?
**A.** 7.83%

**Q.** And the inhibition [3]?
**A.** 8.29%

**Q.** How did the inhibition [1] turn out when O=C(Nc1c(F)cccc1F)c1cccc(-c2nn3ccccc3c2-c2ccnc(Nc3cccc(-c4cnco4)c3)n2)c1 was run?
**A.** 12.2%

**Q.** And the inhibition [2]?
**A.** 4.66%

**Q.** And the inhibition [3]?
**A.** 1.5%

**Q.** What does the source list for CCc1c[nH]c2c(N3CCCS3(=O)=O)cc(C(=O)N[C@@H](Cc3ccccc3)[C@H](O)CNC(C)(C)CCCC(C)C)cc12?
**A.** inhibition [1]: 1.92%; inhibition [2]: 2.29%; inhibition [3]: 0.89%

**Q.** Which results are given for COc1ccccc1NC(=O)Nc1ccc(-c2ccc(-c3nc4cccc(C)c4[nH]3)s2)cc1?
**A.** inhibition [1]: 3.53%; inhibition [2]: 1.17%; inhibition [3]: 1.64%

**Q.** COc1ccc(Nc2ncc(C#N)c(Nc3ccccc3C(N)=O)n2)cc1N1CCN(C)CC1 was tested. Which inhibition [1] did it give?
**A.** 15.8%

**Q.** What about the inhibition [2] of the same molecule?
**A.** 18.1%

**Q.** What about the inhibition [3] of the same molecule?
**A.** 9.63%

**Q.** For C[C@@H](Oc1cc(-n2cnc3ccc(NC(=O)CCN4CCCCC4)cc32)sc1C(N)=O)c1ccccc1Cl, which inhibition [1] is on record?
**A.** 8.99%

**Q.** And the inhibition [2]?
**A.** 5.72%

**Q.** What about the inhibition [3] of the same molecule?
**A.** -0.04%

**Q.** Which results are given for CS(=O)(=O)c1ccc(-c2cncc(Nc3cccc([N+](=O)[O-])c3)c2)cc1?
**A.** inhibition [1]: 7.42%; inhibition [2]: 7%; inhibition [3]: 6.3%

**Q.** What does the source list for Cc1cc(-c2ccc(NC(=O)c3coc4ccc(N5CC(C)N(C)C(C)C5)cc34)cc2C)cc(C)n1 (centres undefined)?
**A.** inhibition [1]: 2.55%; inhibition [2]: 3.78%; inhibition [3]: 1.55%

**Q.** Which inhibition [1] does the source give for Brc1cc(CNCCCNc2nc3ccccc3[nH]2)sc1Br here?
**A.** 6.22%

**Q.** What about the inhibition [2] of the same molecule?
**A.** 9.1%

**Q.** And the inhibition [3]?
**A.** 6.32%

**Q.** With Cc1[nH]c(C)c(-c2ccc(C#Cc3ccc(F)cc3F)cc2)c(=O)c1Br as the molecule, how does the inhibition [1] read?
**A.** -0.29%

**Q.** What about the inhibition [2] of the same molecule?
**A.** 1.21%

**Q.** And the inhibition [3]?
**A.** 0.22%

**Q.** With COc1ccc2c(ccc3c2ncc2c(=O)n(-c4ccccc4)[nH]c23)c1 as the molecule, how does the inhibition [1] read?
**A.** -1.88%

**Q.** And the inhibition [2]?
**A.** -1.2%

**Q.** What about the inhibition [3] of the same molecule?
**A.** -0.76%

**Q.** How did the inhibition [1] turn out when O=C(Nc1ccc2c(c1)OCO2)c1cc(-c2cccnc2)cnc1NCc1ccc2c(c1)OCO2 was run?
**A.** 0.99%

**Q.** And the inhibition [2]?
**A.** 0.19%

**Q.** And the inhibition [3]?
**A.** 2.1%

**Q.** Which results are given for COc1ccc2nccc([C@@H](O)CN3CCC(NC(=O)/C=C/c4cc(F)cc(NC(C)=O)c4)CC3)c2c1?
**A.** inhibition [1]: 5.61%; inhibition [2]: 2.3%; inhibition [3]: -3.44%

**Q.** COc1c(C2CCN(CCCCNC(=O)c3ccc(-c4ccc(C#N)cc4)cc3)CC2)ccc2c1C(C)(C)CCC2(C)C was tested. Which inhibition [1] did it give?
**A.** 1.57%

**Q.** What about the inhibition [2] of the same molecule?
**A.** 2.62%

**Q.** What about the inhibition [3] of the same molecule?
**A.** -0.67%

**Q.** Which inhibition [1] does the source give for COc1ccc2nccc([C@@H](O)CN3CCC(NCc4cc5cc([N+](=O)[O-])ccc5[nH]4)CC3)c2c1 here?
**A.** 8.79%

**Q.** What about the inhibition [2] of the same molecule?
**A.** 6.38%

**Q.** And the inhibition [3]?
**A.** 4.29%

**Q.** How did the inhibition [1] turn out when c1cncc(CCNCc2ccc(-c3ccc(-c4nc5ccccc5[nH]4)s3)cc2)c1 was run?
**A.** 8.43%

**Q.** And the inhibition [2]?
**A.** 6.34%

**Q.** And the inhibition [3]?
**A.** 0.7%

**Q.** What does the source list for COc1cccc(C=Cc2nc(=O)c3ccccc3o2)c1OC?
**A.** inhibition [1]: 4.18%; inhibition [2]: 0.32%; inhibition [3]: 0.45%

**Q.** What does the source list for COc1ccc2c(NN=Cc3ccc(N(C)C)cc3)ccnc2c1?
**A.** inhibition [1]: 10.8%; inhibition [2]: 10.8%; inhibition [3]: 8.44%

**Q.** With COCCNCc1ccc(-c2ccc(CNC3CCN(Cc4ccccc4)CC3)cc2)cc1 as the molecule, how does the inhibition [1] read?
**A.** 0.78%

**Q.** What about the inhibition [2] of the same molecule?
**A.** 2.82%

**Q.** What about the inhibition [3] of the same molecule?
**A.** 5.2%

**Q.** How did the inhibition [1] turn out when N=C(N)NCCCC(=O)NCC(N)=O was run?
**A.** 5.44%

**Q.** What about the inhibition [2] of the same molecule?
**A.** 8.67%

**Q.** And the inhibition [3]?
**A.** 2.28%

**Q.** CN(Cc1cc(C(F)(F)F)cc(C(F)(F)F)c1)C(=O)C1CNCC1c1ccc(F)cc1 (centres undefined) was tested. Which inhibition [1] did it give?
**A.** 6.61%

**Q.** And the inhibition [2]?
**A.** 5.75%

**Q.** What about the inhibition [3] of the same molecule?
**A.** 3.05%

**Q.** Which inhibition [1] does the source give for CN(C)C(=O)n1cnc(S(=O)(=O)N(C)c2ccc(Cl)cc2)n1 here?
**A.** 5.67%

**Q.** What about the inhibition [2] of the same molecule?
**A.** 6.99%

**Q.** What about the inhibition [3] of the same molecule?
**A.** 4.38%

**Q.** What does the source list for CCOC(=O)c1c(C)noc1Nc1ccc(OC)cc1?
**A.** inhibition [1]: 1.87%; inhibition [2]: 2.32%; inhibition [3]: 2.21%

**Q.** How did the inhibition [1] turn out when O=C(Nc1cccc(C(F)(F)F)c1)c1ccc(S(=O)(=O)NCC2CCCN(CC3CCCCC3)C2)cc1 (centres undefined) was run?
**A.** 1.23%

**Q.** And the inhibition [2]?
**A.** 0.41%

**Q.** What about the inhibition [3] of the same molecule?
**A.** -0.91%

**Q.** COc1cc2nc(N3CCC(CNC(=O)c4ccc(-c5ccccc5)cc4)CC3)nc(N)c2cc1OC was tested. Which inhibition [1] did it give?
**A.** 1.43%

**Q.** What about the inhibition [2] of the same molecule?
**A.** 1.28%

**Q.** And the inhibition [3]?
**A.** 0.24%

**Q.** Which inhibition [1] does the source give for Cc1[nH]c(C)c(-c2ccc(-c3ccc(C#N)cc3)nc2)c(=O)c1Br here?
**A.** 9.47%

**Q.** And the inhibition [2]?
**A.** 10.2%

**Q.** And the inhibition [3]?
**A.** 6.23%
